Experimental data from the supplement of paper PMC11732987, “Enantioselective OTUD7B fragment discovery through chemoproteomics screening and high-throughput optimisation” (Communications Chemistry, 2025).

Experiments:
Experiment in all cases: log2 ratio of Biotin-Ahx-Ub-VS probe labelling (fragment/DMSO); higher = less target engagement (more negative = stronger competition), active = hit call of the paper (q ≤ 0.05, log2 ratio ≤ -1)
Conditions in all cases: compound concentration: 200 uM; treatment time: 3 h
USP34 = USP34 (UniProt Q70CQ2)
In short: (§1)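 Each value is an average log2 ratio of fragment to vehicle, tested by unpaired t-test. The underlying Spectronaut label-free quantities were global-median-normalised, and only proteins with ≥2 unique peptides were included. Triplicate HEK293T lysate samples (495 µg) were exposed to fragment at 200 µM or vehicle for 3 h, then to Biotin-Ahx-Ub-VS at 0.5 µM final for 1 h, before NeutrAvidin enrichment of labelled DUBs, LysC and trypsin digestion, and diaPASEF LC-MS/MS.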

USP36 = biological target: T1, USP36 (UniProt Q9P275)
T1 sequence (whole entry): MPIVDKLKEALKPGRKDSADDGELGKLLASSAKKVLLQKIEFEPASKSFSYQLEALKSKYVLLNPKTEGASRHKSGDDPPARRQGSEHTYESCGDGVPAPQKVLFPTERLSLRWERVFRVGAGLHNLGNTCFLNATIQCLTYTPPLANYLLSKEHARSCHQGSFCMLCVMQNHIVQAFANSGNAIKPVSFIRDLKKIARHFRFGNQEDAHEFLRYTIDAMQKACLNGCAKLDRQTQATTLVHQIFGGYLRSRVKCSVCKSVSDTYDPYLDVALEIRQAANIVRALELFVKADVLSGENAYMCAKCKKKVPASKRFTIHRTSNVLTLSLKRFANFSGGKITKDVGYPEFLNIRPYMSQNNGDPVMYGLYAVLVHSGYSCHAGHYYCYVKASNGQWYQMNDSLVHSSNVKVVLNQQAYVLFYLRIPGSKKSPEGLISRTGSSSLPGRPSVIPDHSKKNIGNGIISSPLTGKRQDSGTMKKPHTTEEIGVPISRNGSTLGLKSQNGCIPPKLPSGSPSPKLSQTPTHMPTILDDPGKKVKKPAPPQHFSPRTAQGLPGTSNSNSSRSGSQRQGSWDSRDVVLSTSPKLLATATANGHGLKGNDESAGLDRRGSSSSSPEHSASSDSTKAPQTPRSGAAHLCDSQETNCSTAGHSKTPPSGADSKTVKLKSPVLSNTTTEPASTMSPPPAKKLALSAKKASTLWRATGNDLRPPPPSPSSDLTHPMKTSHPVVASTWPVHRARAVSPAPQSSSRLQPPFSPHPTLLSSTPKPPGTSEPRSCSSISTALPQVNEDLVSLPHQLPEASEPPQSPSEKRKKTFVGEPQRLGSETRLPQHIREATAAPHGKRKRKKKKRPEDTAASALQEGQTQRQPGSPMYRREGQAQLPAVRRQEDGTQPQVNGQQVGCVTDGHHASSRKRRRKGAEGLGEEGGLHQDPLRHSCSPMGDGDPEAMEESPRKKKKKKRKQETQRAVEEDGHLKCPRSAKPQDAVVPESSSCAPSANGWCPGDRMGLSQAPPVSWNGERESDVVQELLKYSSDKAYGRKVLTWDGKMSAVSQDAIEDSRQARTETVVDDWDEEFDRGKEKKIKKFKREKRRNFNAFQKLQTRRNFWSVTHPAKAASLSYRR
In short: as §1

USP38 = biological target: T2, USP38 (UniProt Q8NB14)
T2 sequence (whole entry): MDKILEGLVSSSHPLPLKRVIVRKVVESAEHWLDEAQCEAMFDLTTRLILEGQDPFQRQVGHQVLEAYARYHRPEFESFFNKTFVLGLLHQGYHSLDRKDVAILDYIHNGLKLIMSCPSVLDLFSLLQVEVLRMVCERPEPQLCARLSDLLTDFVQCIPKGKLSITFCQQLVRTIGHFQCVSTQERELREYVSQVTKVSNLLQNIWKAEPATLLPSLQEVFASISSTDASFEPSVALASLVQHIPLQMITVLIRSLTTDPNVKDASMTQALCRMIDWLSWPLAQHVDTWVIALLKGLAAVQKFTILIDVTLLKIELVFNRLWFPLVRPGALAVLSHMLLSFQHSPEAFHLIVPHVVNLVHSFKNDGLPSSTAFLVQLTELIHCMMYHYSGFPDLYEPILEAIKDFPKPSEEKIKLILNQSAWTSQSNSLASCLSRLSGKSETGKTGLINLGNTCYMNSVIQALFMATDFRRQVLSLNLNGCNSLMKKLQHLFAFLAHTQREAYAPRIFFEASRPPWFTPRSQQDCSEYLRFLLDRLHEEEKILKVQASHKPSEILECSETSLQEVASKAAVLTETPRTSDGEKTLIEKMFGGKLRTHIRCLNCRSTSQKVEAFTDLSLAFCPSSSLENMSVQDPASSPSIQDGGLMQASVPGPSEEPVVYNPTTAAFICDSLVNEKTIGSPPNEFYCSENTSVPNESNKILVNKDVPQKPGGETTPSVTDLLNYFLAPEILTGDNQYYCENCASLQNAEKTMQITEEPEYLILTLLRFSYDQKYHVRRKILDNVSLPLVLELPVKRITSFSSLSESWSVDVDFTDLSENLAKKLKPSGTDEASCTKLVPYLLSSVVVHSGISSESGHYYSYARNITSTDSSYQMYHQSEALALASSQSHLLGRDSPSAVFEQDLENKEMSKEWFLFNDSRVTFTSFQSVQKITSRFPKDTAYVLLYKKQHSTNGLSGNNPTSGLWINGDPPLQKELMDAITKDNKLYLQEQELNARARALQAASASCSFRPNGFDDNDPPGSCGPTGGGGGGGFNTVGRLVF
In short: as §1

USP39 = biological target: T3, USP39 (UniProt Q53GS9)
T3 sequence (whole entry): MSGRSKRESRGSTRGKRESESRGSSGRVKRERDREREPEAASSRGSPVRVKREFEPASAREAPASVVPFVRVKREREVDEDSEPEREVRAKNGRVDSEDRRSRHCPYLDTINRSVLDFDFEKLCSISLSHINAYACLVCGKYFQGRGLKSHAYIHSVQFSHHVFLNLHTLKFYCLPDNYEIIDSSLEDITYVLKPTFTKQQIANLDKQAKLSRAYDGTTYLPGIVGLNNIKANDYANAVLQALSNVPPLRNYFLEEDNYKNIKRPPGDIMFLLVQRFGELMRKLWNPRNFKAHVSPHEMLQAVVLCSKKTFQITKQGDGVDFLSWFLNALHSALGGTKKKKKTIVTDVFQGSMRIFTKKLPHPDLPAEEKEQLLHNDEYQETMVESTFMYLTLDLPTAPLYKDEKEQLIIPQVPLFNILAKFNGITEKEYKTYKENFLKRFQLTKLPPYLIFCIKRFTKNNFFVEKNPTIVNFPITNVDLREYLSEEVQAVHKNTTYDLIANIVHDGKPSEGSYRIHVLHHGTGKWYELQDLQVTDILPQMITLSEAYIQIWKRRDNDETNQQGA
In short: as §1

USP4 = biological target: T4, USP4 (UniProt Q13107)
T4 sequence (whole entry): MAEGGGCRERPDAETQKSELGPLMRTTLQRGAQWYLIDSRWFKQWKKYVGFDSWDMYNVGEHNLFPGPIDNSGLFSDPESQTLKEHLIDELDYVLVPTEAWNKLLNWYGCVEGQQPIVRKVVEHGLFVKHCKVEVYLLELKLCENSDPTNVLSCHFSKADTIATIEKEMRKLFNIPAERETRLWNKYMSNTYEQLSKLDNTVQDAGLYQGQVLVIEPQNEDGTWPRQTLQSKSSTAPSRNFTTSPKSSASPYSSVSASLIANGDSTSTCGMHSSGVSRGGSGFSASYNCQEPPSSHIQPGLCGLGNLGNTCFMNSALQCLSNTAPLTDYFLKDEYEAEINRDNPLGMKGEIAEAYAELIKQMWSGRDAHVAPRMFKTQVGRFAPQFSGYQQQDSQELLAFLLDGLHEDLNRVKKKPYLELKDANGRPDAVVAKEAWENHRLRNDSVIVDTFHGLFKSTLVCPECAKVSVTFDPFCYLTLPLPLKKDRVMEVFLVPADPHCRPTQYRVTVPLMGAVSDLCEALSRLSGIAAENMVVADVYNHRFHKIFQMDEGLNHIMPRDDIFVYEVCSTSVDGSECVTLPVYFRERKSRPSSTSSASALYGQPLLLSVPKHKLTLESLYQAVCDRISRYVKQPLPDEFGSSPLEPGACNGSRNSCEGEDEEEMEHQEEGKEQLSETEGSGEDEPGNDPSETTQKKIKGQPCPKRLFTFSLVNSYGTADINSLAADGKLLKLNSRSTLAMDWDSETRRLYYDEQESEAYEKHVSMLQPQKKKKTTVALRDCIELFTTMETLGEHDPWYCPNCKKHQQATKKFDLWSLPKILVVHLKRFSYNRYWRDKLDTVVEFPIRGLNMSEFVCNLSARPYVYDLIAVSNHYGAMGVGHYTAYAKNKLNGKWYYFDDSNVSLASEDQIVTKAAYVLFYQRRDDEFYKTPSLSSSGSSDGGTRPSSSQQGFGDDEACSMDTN
In short: as §1

Measured: log2 ratio of Biotin-Ahx-Ub-VS probe labelling

Sequence of USP34 (Q70CQ2 whole entry, the tested form may be a part): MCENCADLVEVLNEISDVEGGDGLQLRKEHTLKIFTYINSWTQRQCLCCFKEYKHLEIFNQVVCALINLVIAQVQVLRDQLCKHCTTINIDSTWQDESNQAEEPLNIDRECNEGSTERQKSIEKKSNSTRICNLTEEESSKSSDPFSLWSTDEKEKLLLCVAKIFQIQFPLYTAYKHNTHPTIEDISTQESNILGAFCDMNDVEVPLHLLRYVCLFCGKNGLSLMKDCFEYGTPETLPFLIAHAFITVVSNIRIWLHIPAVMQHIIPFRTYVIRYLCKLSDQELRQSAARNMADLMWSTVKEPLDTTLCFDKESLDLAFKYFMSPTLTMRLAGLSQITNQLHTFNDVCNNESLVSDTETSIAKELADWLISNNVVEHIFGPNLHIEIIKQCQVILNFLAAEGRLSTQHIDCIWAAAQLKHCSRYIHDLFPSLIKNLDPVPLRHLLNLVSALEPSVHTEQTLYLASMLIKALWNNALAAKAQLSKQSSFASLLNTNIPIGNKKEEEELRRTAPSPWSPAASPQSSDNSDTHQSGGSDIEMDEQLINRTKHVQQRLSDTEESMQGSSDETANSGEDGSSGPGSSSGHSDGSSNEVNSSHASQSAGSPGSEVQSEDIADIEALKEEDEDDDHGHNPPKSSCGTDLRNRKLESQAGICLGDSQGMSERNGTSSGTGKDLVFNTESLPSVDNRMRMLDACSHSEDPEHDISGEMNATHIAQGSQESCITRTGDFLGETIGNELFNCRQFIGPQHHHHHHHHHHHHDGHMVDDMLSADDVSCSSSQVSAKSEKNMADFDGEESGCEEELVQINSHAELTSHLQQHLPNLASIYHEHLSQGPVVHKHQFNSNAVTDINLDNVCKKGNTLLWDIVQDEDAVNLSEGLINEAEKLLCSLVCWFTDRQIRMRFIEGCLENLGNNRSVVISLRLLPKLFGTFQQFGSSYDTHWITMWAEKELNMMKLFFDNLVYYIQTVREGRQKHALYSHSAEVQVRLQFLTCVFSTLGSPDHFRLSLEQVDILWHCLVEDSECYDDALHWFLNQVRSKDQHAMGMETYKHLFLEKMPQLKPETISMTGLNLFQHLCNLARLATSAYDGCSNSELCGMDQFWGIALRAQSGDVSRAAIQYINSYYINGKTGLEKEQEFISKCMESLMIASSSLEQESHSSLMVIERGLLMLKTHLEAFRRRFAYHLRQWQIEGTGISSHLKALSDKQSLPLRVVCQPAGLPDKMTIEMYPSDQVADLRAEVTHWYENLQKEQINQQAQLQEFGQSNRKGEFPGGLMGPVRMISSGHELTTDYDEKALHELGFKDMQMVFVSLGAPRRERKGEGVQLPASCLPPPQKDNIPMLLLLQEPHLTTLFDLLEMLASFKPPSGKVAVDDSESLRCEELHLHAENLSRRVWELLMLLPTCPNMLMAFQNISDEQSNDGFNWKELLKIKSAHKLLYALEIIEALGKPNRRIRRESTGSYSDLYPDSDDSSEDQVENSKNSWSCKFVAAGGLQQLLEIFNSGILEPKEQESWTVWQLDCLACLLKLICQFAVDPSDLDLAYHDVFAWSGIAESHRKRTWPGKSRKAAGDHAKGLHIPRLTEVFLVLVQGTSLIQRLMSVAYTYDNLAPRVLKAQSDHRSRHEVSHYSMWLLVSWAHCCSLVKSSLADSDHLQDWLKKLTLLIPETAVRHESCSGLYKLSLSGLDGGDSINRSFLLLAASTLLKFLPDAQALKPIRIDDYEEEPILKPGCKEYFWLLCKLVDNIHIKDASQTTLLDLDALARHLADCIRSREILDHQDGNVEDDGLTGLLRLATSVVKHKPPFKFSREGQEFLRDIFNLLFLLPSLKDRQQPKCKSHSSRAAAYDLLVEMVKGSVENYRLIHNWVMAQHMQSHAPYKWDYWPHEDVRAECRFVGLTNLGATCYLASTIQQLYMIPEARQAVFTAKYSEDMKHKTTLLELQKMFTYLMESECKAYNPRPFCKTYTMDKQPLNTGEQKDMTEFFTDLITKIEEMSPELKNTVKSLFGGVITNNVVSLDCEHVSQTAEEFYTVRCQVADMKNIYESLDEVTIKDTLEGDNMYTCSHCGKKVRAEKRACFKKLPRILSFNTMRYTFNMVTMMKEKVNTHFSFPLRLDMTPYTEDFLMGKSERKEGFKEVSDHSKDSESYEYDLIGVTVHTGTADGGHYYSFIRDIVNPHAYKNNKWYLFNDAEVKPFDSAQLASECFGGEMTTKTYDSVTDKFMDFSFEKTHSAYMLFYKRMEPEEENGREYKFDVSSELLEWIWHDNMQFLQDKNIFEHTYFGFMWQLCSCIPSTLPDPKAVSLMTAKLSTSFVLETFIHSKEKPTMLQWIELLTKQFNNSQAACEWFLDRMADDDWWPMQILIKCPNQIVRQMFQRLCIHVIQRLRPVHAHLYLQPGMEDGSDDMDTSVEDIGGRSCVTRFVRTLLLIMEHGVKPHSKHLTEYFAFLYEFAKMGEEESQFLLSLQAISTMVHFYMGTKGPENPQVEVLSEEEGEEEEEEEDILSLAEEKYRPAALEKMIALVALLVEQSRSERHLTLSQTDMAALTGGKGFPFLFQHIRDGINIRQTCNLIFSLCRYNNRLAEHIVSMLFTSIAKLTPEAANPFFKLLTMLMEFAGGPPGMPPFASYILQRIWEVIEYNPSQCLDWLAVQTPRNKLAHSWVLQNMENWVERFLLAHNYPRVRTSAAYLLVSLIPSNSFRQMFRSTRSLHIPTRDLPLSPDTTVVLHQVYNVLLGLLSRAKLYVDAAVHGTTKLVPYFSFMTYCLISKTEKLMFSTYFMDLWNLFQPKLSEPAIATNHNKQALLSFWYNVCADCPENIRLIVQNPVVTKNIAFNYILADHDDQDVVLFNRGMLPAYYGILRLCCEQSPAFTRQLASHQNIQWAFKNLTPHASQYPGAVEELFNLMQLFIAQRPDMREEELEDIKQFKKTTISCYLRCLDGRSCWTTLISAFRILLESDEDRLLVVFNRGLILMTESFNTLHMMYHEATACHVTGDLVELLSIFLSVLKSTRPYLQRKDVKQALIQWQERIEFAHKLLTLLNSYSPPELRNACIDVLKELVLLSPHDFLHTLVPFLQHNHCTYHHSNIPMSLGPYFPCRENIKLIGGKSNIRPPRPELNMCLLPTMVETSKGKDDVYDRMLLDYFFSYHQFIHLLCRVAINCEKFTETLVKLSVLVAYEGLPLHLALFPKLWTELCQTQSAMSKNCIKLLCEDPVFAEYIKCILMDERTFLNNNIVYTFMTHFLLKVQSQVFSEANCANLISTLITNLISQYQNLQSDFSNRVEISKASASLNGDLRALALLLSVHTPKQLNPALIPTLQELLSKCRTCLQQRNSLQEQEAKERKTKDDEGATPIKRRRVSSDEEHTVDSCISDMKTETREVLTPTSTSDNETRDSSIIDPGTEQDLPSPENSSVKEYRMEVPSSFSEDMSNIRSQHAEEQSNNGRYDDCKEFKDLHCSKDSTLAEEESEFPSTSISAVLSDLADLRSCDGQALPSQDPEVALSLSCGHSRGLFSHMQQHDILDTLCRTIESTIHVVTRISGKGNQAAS

Cc1ccccc1OCC(=O)N1CCN(C(=O)CCl)CC1
inactive: USP34 -0.131 | USP36 -0.102 | USP38 -0.159 | USP39 0.114 | USP4 -0.0294
